PubChem BioAssay AID1159580 (chemical genetic matrix, 2015)
The campaign covered roughly 5,500 compounds. About 2,000 (36%) were called active. Inconclusive results (about 18%) are left out. Rule as the data show it: active = normalized growth mostly below about 0.91 (no sharp cut-off); inconclusive = no clear call, values can overlap the other calls; inactive = mostly above about 0.92. This is one part of the list.

Test: chemical genetic growth profiling, strain panel (AID 1159580);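 also: tested at 20 µM; growth read once vehicle control cultures reached saturation at 30 °C; 1 = growth at the plate median or of vehicle wells; lower values mean less growth of the strain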
Details: growth OD

Measured: normalized growth

O=C(O)C(O)C(O)C(=O)O (configuration not stated)
inactive: S. cerevisiae deletion strains, locus YJR075W, strain HOC1, active compounds read low 0.993 | S. cerevisiae deletion strains, locus YKL009W, strain mrt4, active compounds read low 0.985 | S. cerevisiae deletion strains, locus YKL068W, active compounds read low 0.98 | S. cerevisiae deletion strains, locus YKL085W, strain MDH1 (second series), active compounds read low 0.986 | S. cerevisiae deletion strains, locus YKL085W, strain MDH1, active compounds read low 0.986 | S. cerevisiae deletion strains, locus YKL160W, strain elf1, active compounds read low 1.01 | S. cerevisiae deletion strains, locus YKL190W, strain CNB1, active compounds read low 0.978 | S. cerevisiae deletion strains, locus YKR001C, strain vps1, active compounds read low 0.983 | S. cerevisiae deletion strains, locus YKR026C, strain gcn3, active compounds read low 1.01 | S. cerevisiae deletion strains, locus YKR091W, strain srl3, active compounds read low 1 | S. cerevisiae deletion strains, locus YLL001W, strain dnm1, active compounds read low 0.992 | S. cerevisiae deletion strains, locus YLL026W, active compounds read low 0.972 | S. cerevisiae deletion strains, locus YLL041C, strain sdh2, active compounds read low 0.994 | S. cerevisiae deletion strains, locus YLR027C, strain aat2, active compounds read low 0.999 | S. cerevisiae deletion strains, locus YLR039C, strain RIC1, active compounds read low 0.961 | S. cerevisiae deletion strains, locus YLR058C, strain SHM2, active compounds read low 0.976 | S. cerevisiae deletion strains, locus YLR102C, strain apc9, active compounds read low 0.988 | S. cerevisiae deletion strains, locus YLR113W, strain HOG1, active compounds read low 0.938 | S. cerevisiae deletion strains, locus YLR221C, strain rsa3, active compounds read low 0.986 | S. cerevisiae deletion strains, locus YLR258W, strain gsy2, active compounds read low 0.998 | S. cerevisiae deletion strains, locus YLR262C, strain YPT6 (second series), active compounds read low 1.01 | S. cerevisiae deletion strains, locus YLR262C, strain YPT6, active compounds read low 0.934 | S. cerevisiae deletion strains, locus YLR268W, strain sec22, active compounds read low 0.971 | S. cerevisiae deletion strains, locus YLR320W, strain mms22, active compounds read low 1 | S. cerevisiae deletion strains, locus YLR330W, strain CHS5, active compounds read low 0.991 | S. cerevisiae deletion strains, locus YLR342W, strain FKS1 (second series), active compounds read low 1.03 | S. cerevisiae deletion strains, locus YLR342W, strain FKS1, active compounds read low 0.997 | S. cerevisiae deletion strains, locus YLR357W, strain rsc2, active compounds read low 0.966 | S. cerevisiae deletion strains, locus YLR370C, strain arc18, active compounds read low 1 | S. cerevisiae deletion strains, locus YLR371W, strain rom2, active compounds read low 0.997 | S. cerevisiae deletion strains, locus YLR384C, strain iki3, active compounds read low 0.988 | S. cerevisiae deletion strains, locus YLR418C, strain cdc73, active compounds read low 0.986 | S. cerevisiae deletion strains, locus YML016C, strain PPZ1, active compounds read low 0.992 | S. cerevisiae deletion strains, locus YML032C, strain rad52, active compounds read low 1 | S. cerevisiae deletion strains, locus YML120C, strain ndi1, active compounds read low 0.998 | S. cerevisiae deletion strains, locus YML124C, strain tub3, active compounds read low 0.997 | S. cerevisiae deletion strains, locus YMR058W, strain fet3, active compounds read low 1.01 | S. cerevisiae deletion strains, locus YMR078C, strain ctf18, active compounds read low 0.984 | S. cerevisiae deletion strains, locus YMR125W, strain sto1, active compounds read low 0.987 | S. cerevisiae deletion strains, locus YMR129W, active compounds read low 0.995 | S. cerevisiae deletion strains, locus YMR205C, strain PFK2, active compounds read low 0.981 | S. cerevisiae deletion strains, locus YMR223W, strain ubp8, active compounds read low 1 | S. cerevisiae deletion strains, locus YMR231W, strain pep5, active compounds read low 1 | S. cerevisiae deletion strains, locus YMR263W, strain SAP30, active compounds read low 0.976 | S. cerevisiae deletion strains, locus YMR307W, strain GAS1, active compounds read low 0.921 | S. cerevisiae deletion strains, locus YNL067W, strain RPL9B, active compounds read low 0.993 | S. cerevisiae deletion strains, locus YNL071W, strain lat1, active compounds read low 0.987 | S. cerevisiae deletion strains, locus YNL128W, strain TEP1, active compounds read low 0.981 | S. cerevisiae deletion strains, locus YNL153C, strain GIM3, active compounds read low 0.979 | S. cerevisiae deletion strains, locus YNL183C, strain NPR1, active compounds read low 0.919 | S. cerevisiae deletion strains, locus YNL209W, strain ssb2, active compounds read low 1.02 | S. cerevisiae deletion strains, locus YNL233W, strain BNI4, active compounds read low 0.986 | S. cerevisiae deletion strains, locus YNL248C, strain rpa49, active compounds read low 0.994 | S. cerevisiae deletion strains, locus YNL250W, strain rad50, active compounds read low 0.987 | S. cerevisiae deletion strains, locus YNL271C, strain bni1, active compounds read low 0.992 | S. cerevisiae deletion strains, locus YNL298W, strain CLA4, active compounds read low 0.988 | S. cerevisiae deletion strains, locus YNL307C, strain MCK1, active compounds read low 0.991 | S. cerevisiae deletion strains, locus YNL322C, strain KRE1 (second series), active compounds read low 0.985 | S. cerevisiae deletion strains, locus YNL322C, strain KRE1, active compounds read low 0.99 | S. cerevisiae deletion strains, locus YNR049C, strain mso1, active compounds read low 1 | S. cerevisiae deletion strains, locus YNR052C, strain pop2, active compounds read low 0.991 | S. cerevisiae deletion strains, locus YOL006C, strain TOP1, active compounds read low 0.97 | S. cerevisiae deletion strains, locus YOL012C, strain htz1 1.53 | S. cerevisiae deletion strains, locus YOL147C, strain pex11, active compounds read low 0.987 | S. cerevisiae deletion strains, locus YOR001W, strain rrp6, active compounds read low 0.991 | S. cerevisiae deletion strains, locus YOR061W, strain CKA2, active compounds read low 0.959 | S. cerevisiae deletion strains, locus YOR069W, strain VPS5, active compounds read low 0.997 | S. cerevisiae deletion strains, locus YOR070C, strain gyp1, active compounds read low 0.984 | S. cerevisiae deletion strains, locus YOR080W, strain dia2, active compounds read low 1 | S. cerevisiae deletion strains, locus YOR083W, strain WHI5, active compounds read low 1.01 | S. cerevisiae deletion strains, locus YOR106W, strain vam3, active compounds read low 0.994 | S. cerevisiae deletion strains, locus YOR136W, strain idh2, active compounds read low 0.997 | S. cerevisiae deletion strains, locus YOR144C, strain elg1, active compounds read low 0.986 | S. cerevisiae deletion strains, locus YOR184W, strain ser1, active compounds read low 1.01 | S. cerevisiae deletion strains, locus YOR231W, strain MKK1, active compounds read low 0.959 | S. cerevisiae deletion strains, locus YOR265W, strain rbl2, active compounds read low 0.995 | S. cerevisiae deletion strains, locus YOR270C, strain vph1, active compounds read low 0.979 | S. cerevisiae deletion strains, locus YOR290C, strain snf2, active compounds read low 1.02 | S. cerevisiae deletion strains, locus YOR316C, strain cot1, active compounds read low 0.98 | S. cerevisiae deletion strains, locus YPL051W, strain arl3, active compounds read low 1.01 | S. cerevisiae deletion strains, locus YPL055C, strain LGE1, active compounds read low 0.965 | S. cerevisiae deletion strains, locus YPL078C, strain atp4, active compounds read low 0.999 | S. cerevisiae deletion strains, locus YPL106C, strain sse1, active compounds read low 0.976 | S. cerevisiae deletion strains, locus YPL240C, strain hsp82, active compounds read low 0.989 | S. cerevisiae deletion strains, locus YPL256C, strain CLN2, active compounds read low 0.943 | S. cerevisiae deletion strains, locus YPR119W, strain clb2, active compounds read low 0.994 | S. cerevisiae deletion strains, locus YPR141C, strain kar3, active compounds read low 0.97 | S. cerevisiae deletion strains, locus YPR163C, strain tif3, active compounds read low 0.991 | S. cerevisiae deletion strains, locus YPR167C, strain met16, active compounds read low 0.98 | S. cerevisiae deletion strains, strain wtn01, active compounds read low 0.997 | S. cerevisiae strains, strain wild type, active compounds read low 0.996
active: S. cerevisiae deletion strains, locus YPL241C, strain CIN2, active compounds read low 1.07 [resistant]
